Data reported in the supplement of paper PMC7366291.
Structures can show the parent of a compound that is named as a salt. ± gives the standard deviation or the standard deviation of the averaged measurements.

Legend:
Settings in all cases: 25 µM; exposure: 24-48 hpf
[1] = system: Danio rerio Tg(wt1b:EGFP) embryo, pronephros; assay: glomerular separation, fold change vs DMSO control; higher = glomeruli further apart (abnormal)
How it was run: (§1)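 Dechorionated Tg(wt1b:EGFP) zebrafish embryos were treated with 25 μM compound in 0.5% DMSO, in HEPES-buffered E3 with 0.003% PTU, from 24 to 48 hpf at 28.5°C. On maximum projections of dorsal pronephros images, 16 hand-placed reference points in Fiji gave distances and angles, and values more than 2 SD from the feature mean were left out. Results are fold changes over the mean of same-day DMSO-treated embryos.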

[2] = system: Danio rerio Tg(wt1b:EGFP) embryo, pronephros; assay: glomerular width (mean of left and right), fold change vs DMSO control; higher = wider glomerulus
How it was run: as §1

[3] = system: Danio rerio Tg(wt1b:EGFP) embryo, pronephros; assay: fraction of imaged embryos annotated as normal kidney; higher = less nephrotoxic; extreme values may be limits of the assay
How it was run: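 The read-out is the proportion of embryos in each treatment manually annotated as normal-kidney. Exposure ran from 24 to 48 hpf at 28.5°C in 12-well plates, using dechorionated Tg(wt1b:EGFP) zebrafish embryos in 5 mM HEPES-buffered E3 with 0.003% PTU, 0.5% DMSO and 25 μM compound. For imaging, larvae were anaesthetised with tricaine, positioned dorsally in agarose-filled 96-well plates and captured by widefield fluorescence (470 nm, 10 z-slices), with scoring done on maximum projections.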

[4] = system: Danio rerio Tg(wt1b:EGFP) embryo, pronephros; assay: pronephric angle neck segment to proximal convoluted tubule (mean of left and right), fold change vs DMSO control; higher = larger pronephric angle
How it was run: as §1

## O=C(CCCCC(=O)Nc1c(I)cc(I)c(C(=O)O)c1I)Nc1c(I)cc(I)c(C(=O)O)c1I [Iodipamide]
[1]
  glomerular separation: 0.857 ± 0.54
[2]
  glomerular width: 1.05 ± 0.076
[3]
  fraction of imaged embryos annotated as normal kidney: 0.75
[4]
  pronephric angle neck segment: 1.0067 ± 0.00076

## COc1ccc(C(=O)NCc2cccnc2)cc1C(=O)NCc1cccnc1 [Picotamide monohydrate]
[1]
  glomerular separation: 0.955 ± 0.31
[2]
  glomerular width: 1.028 ± 0.0052
[3]
  fraction of imaged embryos annotated as normal kidney: 0.75
[4]
  pronephric angle neck segment: 0.991 ± 0.0099

## CCOC(=O)[N-]c1c[n+](N2CCOCC2)no1 [Molsidomine]
[1]
  glomerular separation: 0.9 ± 0.41
[2]
  glomerular width: 0.9963 ± 0.0028
[3]
  fraction of imaged embryos annotated as normal kidney: 0.833
[4]
  pronephric angle neck segment: 0.982 ± 0.013

## C[C@@H](c1ncncc1F)[C@](O)(Cn1cncn1)c1ccc(F)cc1F [Voriconazole]
[1]
  glomerular separation: 0.875 ± 0.21
[2]
  glomerular width: 1.02 ± 0.015
[3]
  fraction of imaged embryos annotated as normal kidney: 0.5
[4]
  pronephric angle neck segment: 1.01 ± 0.027

## COc1cc(Cc2cnc(N)nc2N)cc(OC)c1OC [Trimethoprim]
[1]
  glomerular separation: 1.48 ± 0.76
[2]
  glomerular width: 0.986 ± 0.013
[3]
  fraction of imaged embryos annotated as normal kidney: 0.727
[4]
  pronephric angle neck segment: 1.05 ± 0.063

## CC(=O)N(CC(C)C(=O)O)c1c(I)cc(I)c(N)c1I (stereo unspecified) [Iocetamic acid]
[1]
  glomerular separation: 0.546 ± 0.25
[2]
  glomerular width: 0.974 ± 0.011
[3]
  fraction of imaged embryos annotated as normal kidney: 0.917
[4]
  pronephric angle neck segment: 0.986 ± 0.024

## O=C1c2c(O)ccc(O)c2C(=O)c2c(NCCNCCO)ccc(NCCNCCO)c21 [Mitoxantrone dihydrochloride]
[1]
  glomerular separation: 1.13 ± 0.46
[2]
  glomerular width: 1.03 ± 0.063
[3]
  fraction of imaged embryos annotated as normal kidney: 0.667
[4]
  pronephric angle neck segment: 1.07 ± 0.1

## O=C(O)Cc1ccccc1Nc1c(Cl)cccc1Cl [Diclofenac sodium]
[1]
  glomerular separation: 3.78 ± 1.9
[2]
  glomerular width: 0.492 ± 0.031
[3]
  fraction of imaged embryos annotated as normal kidney: 0
[4]
  pronephric angle neck segment: 1.63 ± 0.018

## OCCN(CCO)c1nc(N2CCCCC2)c2nc(N(CCO)CCO)nc(N3CCCCC3)c2n1 [Dipyridamole]
[1]
  glomerular separation: 0.687 ± 0.13
[2]
  glomerular width: 0.982 ± 0.046
[3]
  fraction of imaged embryos annotated as normal kidney: 0.8
[4]
  pronephric angle neck segment: 1.017 ± 0.0071

## Brc1c(NC2=NCCN2)ccc2nccnc12 [Brimonidine L-Tartrate]
[1]
  glomerular separation: 0.614 ± 0.22
[2]
  glomerular width: 1.11 ± 0.043
[3]
  fraction of imaged embryos annotated as normal kidney: 1
[4]
  pronephric angle neck segment: 0.993 ± 0.1

## CCCOc1ccc(C(=O)OCCN(CC)CC)cc1N [Proparacaine hydrochloride]
[1]
  glomerular separation: 0.768 ± 0.39
[2]
  glomerular width: 0.93 ± 0.052
[3]
  fraction of imaged embryos annotated as normal kidney: 0.833
[4]
  pronephric angle neck segment: 0.998 ± 0.041

## Clc1ccc(C(Cn2ccnc2)OCc2ccsc2Cl)c(Cl)c1 (stereo unspecified) [Tioconazole]
[1]
  glomerular separation: 1.29 ± 0.51
[2]
  glomerular width: 0.965 ± 0.013
[3]
  fraction of imaged embryos annotated as normal kidney: 0.417
[4]
  pronephric angle neck segment: 1.21 ± 0.085

## CNC[C@H](O)[C@@H](O)[C@H](O)[C@H](O)CO [Meglumine]
[1]
  glomerular separation: 0.734 ± 0.11
[2]
  glomerular width: 1.03 ± 0.061
[3]
  fraction of imaged embryos annotated as normal kidney: 0.909
[4]
  pronephric angle neck segment: 1.006 ± 0.0029

## CN(C)CC/C=C1/c2ccccc2Sc2ccc(Cl)cc21 [Chlorprothixene hydrochloride]
[1]
  glomerular separation: 0.89 ± 0.23
[2]
  glomerular width: 1.034 ± 1.4e-05
[3]
  fraction of imaged embryos annotated as normal kidney: 0.727
[4]
  pronephric angle neck segment: 1.04 ± 0.074
